Hits are enriched below; roughly 1.6% of the tested compounds scored in any of these assays.
RAD54 inh: blocks human RAD54 Holliday junction branch migration; FAM/BHQ fluorescence; 0.14% of 360,000 active; inhibition, % at 10.4 µM; AID 602329;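 active means mean normalized replicate activity at least 40 and at least half of replicates scoring 40 or more; inconclusive means only one of the two criteria met; inactive means mean below 40 and under half of replicates reaching 40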;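 further: 0% = median of neutral control wells and 100% = median of positive control wells; inhibitors cause a drop in the FAM fluorescence signal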
Myeloid diff 2: myeloid differentiation induction; 1% of 360,000 active; ER-HoxA9 myeloid progenitors, lysozyme-GFP differentiation, flow cytometry; calls only at 10 µM;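 active means normalized GFP-positive differentiation at or above the plate's own cutoff, the solvent-only control mean plus 3 SD; inconclusive means no clear call, values can overlap the other calls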;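 further: cells exposed to compound for four days before flow analysis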
Glyco luc inh: blocks N-linked glycosylation in D54 reporter cells | D54 ERlucT glycosylation luciferase reporter, 24 h; percent of 100 nM tunicamycin response | reporter increase, % at 12.5 µM | 0.23% of 360,000 active;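 active means mean luciferase reporter signal, scaled so untreated is 0 and the glycosylation-blocking control 100, at or above a set limit in every replicate; inconclusive means mean reaches the limit but not every replicate does; inactive means mean below the limit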;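 further: luciferase carries N-glycosylation sites so blocking glycosylation raises the light; 0% = median of neutral control wells and 100% = median of 100 nM tunicamycin wells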
ABCB6 inh MLPCN: inhibitors of human ABC transporter ABCB6; 0.19% of 360,000 active; K562-ABCB6 porphyrin accumulation, flow cytometry, 1 h; stronger effect = lower value; fluorescence ratio to DMSO, % at 10 µM;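 active means fluorescence ratio to DMSO below 75%, the collection mean minus 3 SD; inconclusive means too few cells collected in the well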;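 further: signal is porphyrin accumulated inside mitochondria; 100% equals median channel fluorescence of DMSO control wells; lower ratio means ABCB6 inhibition with less porphyrin fluorescence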
Target sequence (Q9NP58 whole entry, looked up): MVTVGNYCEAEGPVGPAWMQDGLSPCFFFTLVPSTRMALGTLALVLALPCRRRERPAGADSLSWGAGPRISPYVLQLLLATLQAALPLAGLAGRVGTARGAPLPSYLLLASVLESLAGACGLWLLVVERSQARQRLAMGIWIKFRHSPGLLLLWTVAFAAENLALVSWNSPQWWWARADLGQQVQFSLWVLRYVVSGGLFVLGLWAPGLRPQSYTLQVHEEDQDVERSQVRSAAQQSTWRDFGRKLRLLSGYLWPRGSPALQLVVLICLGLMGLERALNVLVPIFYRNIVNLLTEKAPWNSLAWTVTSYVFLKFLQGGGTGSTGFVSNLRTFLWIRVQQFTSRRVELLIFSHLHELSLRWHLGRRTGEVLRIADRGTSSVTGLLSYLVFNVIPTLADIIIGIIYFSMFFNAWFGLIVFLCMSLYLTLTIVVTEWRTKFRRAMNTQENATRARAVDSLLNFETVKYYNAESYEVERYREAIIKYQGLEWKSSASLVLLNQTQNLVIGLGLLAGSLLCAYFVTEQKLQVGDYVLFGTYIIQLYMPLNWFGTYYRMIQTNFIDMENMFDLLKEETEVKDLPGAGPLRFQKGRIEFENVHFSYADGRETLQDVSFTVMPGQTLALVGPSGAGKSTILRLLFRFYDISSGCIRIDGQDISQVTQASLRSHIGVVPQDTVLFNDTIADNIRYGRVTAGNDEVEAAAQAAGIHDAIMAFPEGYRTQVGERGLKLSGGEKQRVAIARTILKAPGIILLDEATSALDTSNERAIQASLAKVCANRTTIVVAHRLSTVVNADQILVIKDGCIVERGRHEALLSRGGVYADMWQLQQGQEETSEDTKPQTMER
Vif imaging: HIV Vif inhibition. HEK293T cells, Vif self-association by quenched fluorescence, imaging, 24 h. inhibition, % at 7.49 µM. 0.35% of 340,000 active. AID 602346; in the data active means inhibition above about 50%, passing the limit was not always enough; inconclusive means no clear call, values can overlap the other calls; inactive means below about 31%
* = called active by the depositor; i = inactive; ? = inconclusive; . = not tested or not shown; + = active, no number.

SMILES	RAD54 inh	Myeloid diff 2	Glyco luc inh	ABCB6 inh MLPCN	Vif imaging
CC(=O)c1cccc(Nc2c3c(nc4ccccc24)CCC3)c1	6	?	51*	101	-10
COCCN(C(=O)CNC(=O)c1ccco1)C(C(=O)NC1CCCC1)c1cccc(OC)c1 (stereo unspecified)	2	i	-1	97	52*
C[C@H](CO)N1C[C@H](C)[C@H](CN(C)C(=O)Nc2ccc(F)cc2)Oc2ncc(C3=CCCC3)cc2C1=O	1	.	.	.	.
C=CCNC(=O)CN1CCC(n2nnc3cc(C(F)(F)F)ccc32)CC1	.	i	1	95	22
O=C(c1cccs1)N1C[C@H](n2cc(-c3ccc(F)cc3)nn2)[C@@H](O)C[C@@H]1c1ccc(Cl)cc1	-7	i	3	94	-2
O=C(C[C@@H]1CC[C@H](NC(=O)Nc2ccc3c(c2)OCO3)[C@@H](CO)O1)NCCCN1CCOCC1	7	.	.	.	.
COC(=O)Nc1ccc(S(=O)(=O)N2CCC(C(=O)NC3CCCCC3)CC2)cc1	14	+	-2	148	2
Cc1cc(C)cc(NC(=O)C2C3C=CC(O3)C2C(=O)O)c1 (stereo unspecified)	4	i	2	100	51*
COc1ccc(CNC(=O)c2ccc[nH]2)cc1	4	i	-1	95	60*
N#CC(C#N)=c1ccc2c(c1)N1C3=C(CCCC3)CC3CCCCC31N=2 (stereo unspecified)	-12	+	2	130	-9
CO[C@@H]1CN(C)C(=O)c2cc(NC(=O)C3CC3)ccc2OC[C@H](C)N(Cc2cccnc2)C[C@H]1C	-4	.	.	.	.
CCOC(=O)c1c(C)[nH]c(C)c1C(=O)COC(=O)/C=C/c1ccc(OC(F)F)cc1	-2	+	0	97	4
CCOC(=O)CC(=O)CSc1ncnc2c1oc1ccccc12	3	i	1	98	57*
Cc1ccc(C)c(S(=O)(=O)NCc2ccc(C(=O)N3CCC(Cc4ccccc4)CC3)cc2)c1	.	+	-6	94	4
CCOC(=O)Cn1c(=O)c(-c2cc(Br)ccc2N)nc2ccccc21	-1	+	-2	97	1
C=CCn1c(SCC(=O)c2cccs2)nc2sc(C)c(C)c2c1=O	-21	+	-4	88	-4
Cc1ccc(Oc2ccccc2/C=C2\SC(=O)N(C)C2=O)cc1	7	i	3	74*	17
Cc1ccc(NS(=O)(=O)c2cc([N+](=O)[O-])ccc2N/N=C/c2sc(N3CCOCC3)nc2-c2ccccc2)c(C)c1	.	+	13	i	7
Cc1ccccc1Sc1ccc(N)cn1	0	+	2	119	-4
CCC(=O)c1c[nH]c(C(=O)NCCc2ccccn2)c1	1	i	1	99	-7
O=C(Nc1cccnc1)c1ccc([N+](=O)[O-])o1	-15	.	18	100	-4
Cc1cc(NC(=O)CSc2c[nH]c3ccccc23)no1	-9	i	.	102	.
COc1cccc(CN2CCNC(=O)C2CC(=O)NCc2cn3cccc(C)c3n2)c1OC (stereo unspecified)	.	.	1	103	7
CCOC(=O)c1c(C)[nH]c(C)c1C(=O)COC(=O)C1CC(=O)N(CCc2ccccc2)C1 (stereo unspecified)	8	i	4	103	51*
CC(C)N(CC(=O)Nc1ccc(Cl)cc1C(F)(F)F)C(=O)CCl	.	i	34*	87	-1
SMILES	RAD54 inh	Myeloid diff 2	Glyco luc inh	ABCB6 inh MLPCN	Vif imaging
CC(Nc1nc(-c2cccnc2)nc2ccccc12)c1ccccc1 (stereo unspecified)	-1	i	38*	94	6
C[C@H](NC(=O)C[C@H]1C=C[C@H](NC(=O)Cc2ccccn2)[C@@H](CO)O1)c1ccccc1	1	.	.	.	.
CCOC(=O)c1sc(NC(=O)CCCn2nc([N+](=O)[O-])c(Cl)c2C)c(C(=O)OCC)c1C	0	?	-3	91	-13
O=C(O)c1ccc(S(=O)(=O)c2ccc3c(c2)C(=O)N(c2ccc(Br)cc2)C3=O)cc1	0	i	0	98	66*
CO[C@@H]1CN(C)C(=O)c2ccc(NC(=O)c3cccc(F)c3)cc2OC[C@@H](C)N(C)C[C@@H]1C	9	.	.	.	.
CCN(CC)S(=O)(=O)c1cccc(C(=O)OCC(=O)Nc2ccc3c(c2)c2ccccc2n3CC)c1	.	i	29*	103	2
CC(C)CNC(=O)C(=O)NC1CCCC1	-16	i	2	96	.
O=C(CSc1ccccc1)Nc1ccc(-c2nc3ccccc3[nH]2)cc1	.	i	9	101	-1
CCCN(CCC)S(=O)(=O)c1cccc(C(=O)Nc2ccc3c(c2)OCO3)c1	-6	i	-5	99	-15
Cc1ccc2oc(C(=O)NCC(c3ccco3)N3CCCC3)c(C)c2c1 (stereo unspecified)	-7	+	-5	92	-5
ClCc1nc2ccccc2c2ccccc12	1	?	63*	110	-2
Cc1noc(C)c1NC(=O)N(C)C[C@@H]1Oc2ccc(NC(=O)NC3CCCCC3)cc2C(=O)N([C@H](C)CO)C[C@H]1C	-1	.	.	.	.
COc1cc(OC)c(C(=O)C=Cc2ccc(OC)c(OC)c2)c(OC)c1	-3	i	-4	97	2
O=C(NNC1CC(=O)N(c2cccc(Cl)c2)C1=O)c1cccs1 (stereo unspecified)	-2	i	1	100	53*
C[C@H]1CN([C@@H](C)CO)C(=O)c2cc(C#CCN(C)C)cnc2O[C@H]1CN(C)C(=O)c1cccc(F)c1	10	.	.	.	.
CCN(CC)C(=O)C1CCN(S(=O)(=O)c2c(C)noc2/C=C/c2cccc(C)c2)CC1	6	+	-2	101	-4
O=C(Nc1nnc(-c2ccco2)o1)c1ccc([N+](=O)[O-])s1	.	+	0	103	-5
Cc1ccc(-c2cc(C(=O)Nc3ccncc3)c3ccccc3n2)cc1	.	i	?	96	.
O=C(N[C@H]1CC[C@H](CCn2cc(-c3ccccn3)nn2)O[C@H]1CO)c1ccncc1	-6	.	.	.	.
CO[C@H]1CN(C)C(=O)c2ccc(NC(C)=O)cc2OC[C@@H](C)N(CC2CCCCC2)C[C@@H]1C	-3	.	.	.	.
CCC(C)NC(=O)C1(O)c2ccccc2NC(=O)N1c1ccc(C)c(C)c1 (stereo unspecified)	-4	i	1	97	-11
C[C@H](CO)N1C[C@H](C)[C@H](CN(C)S(=O)(=O)c2ccccc2)OCCCC[C@H](C)Oc2ccc(NC(=O)Nc3ccccc3)cc2C1=O	-3	.	.	.	.
